Experimental data reported in paper PMC5540273 (PLoS ONE, 2017).

Legend:
Conditions in all cases: concentration: 1 μM, replicates: in singlicate; n = 1
[1] = system: HIPK4
[2] = system: HPK1
[3] = system: HUNK
[4] = system: ICK
[5] = system: IGF1R
[6] = system: T1, IKK-alpha
T1 construct: gene CHUK

[7] = system: T2, IKK-beta
T2 construct: gene IKBKB

[8] = system: T3, IKK-epsilon
T3 construct: gene IKBKE

[9] = system: INSRR
[10] = system: INSR
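Further: KINOMEscan kinase panel screen.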

Compound | %Inh [1] [%] | %Inh [2] [%] | %Inh [3] [%] | %Inh [4] [%] | %Inh [5] [%] | %Inh [6] [%] | %Inh [7] [%] | %Inh [8] [%] | %Inh [9] [%] | %Inh [10] [%]
O=c1cc(N2CCOCC2)nc2n(Cc3ccccc3F)ccn12 [GSK2297428] | 0 | 34 | 0 | 0 | 7 | 0 | 0 | 0 | 0 | 0
CCc1ccc(-c2ccc3c(c2)-c2n[nH]cc2S(=O)(=O)N3C)cc1 | 23 | 16 | 34 | 0 | 0 | 0 | 0 | 0 | 0 | 0
O=C1NC(=O)C(c2ccc(Cl)cc2)=C1Nc1cccc(Cl)c1 [SB-317651] | 0 | 12 | 0 | 28 | 0 | 0 | 0 | 0 | 0 | 11
Cc1ccc(-c2nc(Nc3ccncc3)c3ccccc3n2)s1 [GSK189015] | 27 | 41 | 0 | 19 | 18 | 2 | 20 | 0 | 22 | 9
O=C(Nc1n[nH]c2nc(-c3ccco3)c(Br)cc12)C1CCN(Cc2ccccc2)C1.O=C(O)[C@H](O)[C@@H](O)C(=O)O (centres unmarked) [SB-742034] | 1 | 0 | 33 | 22 | 0 | 0 | 26 | 19 | 0 | 12
